RORgamma inh = blocks mouse ROR gamma transcriptional activity | Drosophila S2 Gal4-RORgamma UAS-luciferase reporter, 20 h | Potency, µM (highest dose often 53.6 µM), hits mostly inhibitors | P51450 | 310,000 compounds, 5.4% hits | AID 2551; note: nearly all actives have a fitted effect of over 60% in size
Target sequence (P51450 whole entry, looked up, the tested form may be a part): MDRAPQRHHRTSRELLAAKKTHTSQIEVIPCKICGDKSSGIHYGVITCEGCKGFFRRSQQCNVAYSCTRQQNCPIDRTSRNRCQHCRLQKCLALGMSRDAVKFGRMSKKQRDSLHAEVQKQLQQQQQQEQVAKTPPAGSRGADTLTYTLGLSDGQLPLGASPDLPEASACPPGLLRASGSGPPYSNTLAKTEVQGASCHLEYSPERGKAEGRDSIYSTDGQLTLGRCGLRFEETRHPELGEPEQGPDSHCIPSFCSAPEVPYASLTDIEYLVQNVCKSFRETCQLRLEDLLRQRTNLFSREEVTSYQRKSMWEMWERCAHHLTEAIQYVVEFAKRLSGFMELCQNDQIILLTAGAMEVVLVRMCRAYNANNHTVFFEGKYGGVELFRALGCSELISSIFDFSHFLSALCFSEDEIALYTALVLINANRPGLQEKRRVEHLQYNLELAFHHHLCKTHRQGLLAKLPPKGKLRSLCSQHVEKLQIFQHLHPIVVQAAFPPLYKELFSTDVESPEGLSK
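In this cell-based reporter format, copper sulfate (700 uM final) drives Gal4–ROR gamma fusion expression from a metallothionein promoter in Drosophila Schneider cells; compounds preincubated 1 hr, reporter read after 20 hr at ambient temperature.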
TDP1 cell CPT = DT40-hTDP1 cell growth loss with CPT | chicken DT40 Tdp1-/-;hTDP1 cells + 20 nM CPT, ATP luminescence, 48 h | Potency, µM (titrated, usually from 46.2 µM), most hits filed as inhibitors | 420,000 compounds, 12% hits | AID 686979; note: nearly all actives have a fitted effect of over 55% in size
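Cell growth measured by CellTiter-Glo luminescence after a minimum 48 h, 37 C compound exposure with 20 nM CPT in Tdp1-knockout DT40 cells stably expressing hTDP1, seeded 400/well; qHTS titration format.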
LDHA inh = LDHA (human) enzyme inhibition; P00338; purified LDHA, NADH/diaphorase-resazurin fluorescence; stronger effect = lower value; activity change, % (values are at about 110 or 230 µM); 480,000 compounds, 0.15% hits; AID 1347041; in the data active = activity change below about -30%; inconclusive = mostly about -25% to -30%
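Human LDH5 (2 nM) was incubated with 0.06 mM NADH and 0.2 mM pyruvate for 5 min at room temperature in Tris pH 7.4. Remaining NADH was coupled through diaphorase/resazurin, and resorufin fluorescence was read at 0 and 20 min.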
IL-1B inflam inh = inhibitors of inflammasome signaling (IL-1 beta secretion); THP-1 LPS/ATP IL-1B secretion, AlphaLISA, 16 h; stronger effect = lower value; activity change, % at 57.5 µM; 360,000 compounds, 4.7% hits; in the data active = activity change below about -50%; inconclusive = mostly about -30% to -49%
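THP-1 cells pretreated 1 hr with compounds (up to 57.5 uM final), then stimulated with LPS (250 ng/mL final) plus ATP (1.25 mM final); secreted IL-1B measured by AlphaLISA after 16 hr, decreased signal indicating inhibition.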
TDP1 cell noCPT = qHTS for Inhibitors of human tyrosyl-DNA phosphodiesterase 1 (TDP1): qHTS in cells in absence of CPT. 420,000 compounds, 15% hits. DT40 Tdp1-/- hTDP1 cells, no CPT, ATP luminescence, 48 h. Potency, µM (doses to about 46.2 µM), most hits filed as inhibitors; note: nearly all actives have a fitted effect of over 55% in size
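No-CPT arm: Tdp1-/-;hTDP1 DT40 cells (400/well) plus compounds, incubated ≥48 hr at 37 °C. Readout CellTiter-Glo luminescence.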
Gal4-VP16 FLuc = counter-screen for ROR gamma inhibitors: Gal4-VP16 reporter; Drosophila S2 Gal4-VP16 UAS-luciferase, luminescence, 20 h; Potency, µM (titrated, usually from 53.6 µM), hits mostly inhibitors; 310,000 compounds, 3.5% hits; AID 2546;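 note: Gal4-VP16 expression switched on by copper sulfate through the metallothionein promoter; nearly all actives have a fitted effect of over 50% in size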
A number is an active result; . = inactive; ? = inconclusive; / = no result shown. The list is not random: actives were taken first. Their share in the collection is about 18%. Unless noted, calls come from the whole dose curve; as a rule, active = well fitted curve in the direction sought with a large enough effect; inconclusive = small, poorly fitted or top-dose-only effect, or another doubt; inactive = no such curve, though single readings can be large; an effect the other way counts as inactive or inconclusive.

SMILES | RORgamma inh | TDP1 cell CPT | LDHA inh | IL-1B inflam inh | TDP1 cell noCPT | Gal4-VP16 FLuc
CCN(CC)CCNc1nc2c(c(=O)n(C)c(=O)n2C)n1Cc1ccc(Cl)cc1Cl | / | / | . | / | / | /
O=C(Nc1nc(-c2ccc(Cl)cc2)cs1)C1CCN(C(=O)c2ccoc2)CC1 | / | / | . | / | / | /
COc1ccc(OC)c(NC(=O)Cn2ccc3ccccc32)c1 | / | / | . | / | / | /
CCS(=O)(=O)c1ncc(Cl)c(C(=O)NCc2ccc(OC)cc2)n1 | / | 1.6µM | . | / | . | /
COc1ccc(NC(=S)Nc2ccccc2SC)c(OC)c1 | 11.2µM | . | . | . | ? | ?
O=Cc1c(-c2ccc(Br)cc2)[nH]c2ccccc12 | / | / | . | / | / | /
CCc1ccc(NC(=O)CSc2ccc(-c3sc(C)nc3C)nn2)cc1 | . | ? | . | . | ? | .
Cc1cc2nc(-c3ccccn3)c(-c3ccccn3)nc2cc1C | ? | / | / | / | / | .
Cc1ccc(NC(=O)COC(=O)c2ccc3c(c2)C(=O)N(CCc2ccccc2)C3=O)c(C)c1 | . | ? | . | . | 6.5µM | .
CCCN(CC(=O)NC(=O)Nc1ccccc1)Cc1ccc(C#N)cc1 | / | / | . | / | / | /
O=C(c1ccc(S(=O)(=O)N2CCOCC2)cc1)N(c1ccc(Cl)cc1)C1C=CS(=O)(=O)C1 (stereo not drawn) | / | / | . | / | / | /
COc1ccc(N(C)C(=O)c2oc(=O)c3ccccc3c2-c2ccc(C)cc2)c(OC)c1 | . | 21µM | . | . | 16µM | .
COc1cc2c(C(=O)N3CCN(c4cccc(C(F)(F)F)c4)CC3)cn(CC(C)C)c(=O)c2cc1OC | / | 16.4µM | . | / | 18.4µM | /
COc1ccc(-c2nnc3c4ccccc4c(C)nn23)cc1 | . | ? | . | . | 18µM | .
O=C(c1c[nH]c2ccccc12)C(NCc1ccccc1)c1ccccc1 (stereo not drawn) | / | / | . | / | / | /
Cc1ccc2cccc(NC(=S)NC(=O)c3ccccc3)c2n1 | 1.8µM | 18µM | . | . | ? | 7.9µM
N=C1C(c2nc3ccccc3c(=O)[nH]2)=C(O)CN1c1ccc(Cl)cc1 | / | / | . | / | / | /
NC(=O)C1=C(Nc2ccc3ccccc3c2)c2ccccc2S1(=O)=O | / | / | . | / | / | /
Cc1ccccc1-c1nc(CS(=O)(=O)CC(=O)NCC(C)c2ccccc2)c(C)o1 (stereo not drawn) | / | ? | . | / | 16µM | /
CN1CCN(c2ccccc2NC(=O)c2ccc(-c3ccccc3[N+](=O)[O-])o2)CC1 | . | 14.6µM | . | . | 16.4µM | .
COc1ccccc1C(=O)Oc1ccc(NC(=O)Cc2nn(C)c(=O)c3ccccc23)cc1 | / | / | . | / | / | /
O=C(NC1CCCCCC1)c1c2c(nc3ccccc13)CCN(Cc1ccccc1)C2 | . | 18.4µM | . | . | 29.1µM | .
O=C(NC1CCCCC1)C(c1ccccc1)N(C(=O)c1cnccn1)c1cccs1 (stereo not drawn) | / | / | . | / | / | /
O=C(Cn1cnc([N+](=O)[O-])c1)Nc1cc(Oc2ccc(Cl)cc2Cl)cc([N+](=O)[O-])c1 | ? | 16µM | . | -58 | 16µM | ?
COC(=O)c1cccc(COc2ccc(Br)cc2)c1 | / | / | . | / | / | /
CCOC(=O)c1csc(N/N=C2\CCCc3ccccc32)n1 | ? | ? | . | . | 16µM | .
CCC(=O)N1CCN(c2ccc(NC(=O)c3ccc4c(c3)OCCO4)cc2)CC1 | . | . | . | . | . | .
Cc1ccc(-c2nc(S(=O)(=O)c3ccc(C)cc3)c(N3CCCCC3)o2)cc1 | / | 6.5µM | . | / | 7.3µM | /
O=C(CCNc1ccc(Cl)c(C(F)(F)F)c1)c1ccco1 | ? | 7.3µM | . | . | 9.2µM | ?
O=C(NCCc1nc2ccccc2n1CCCOc1ccc2ccccc2c1)C1CCCCC1 | / | ? | . | / | 11µM | /

Source: PubChem BioAssay (National Center for Advancing Translational Sciences (NCATS))
